GDH-TPI counter – GDH-TPI coupling enzyme inhibitors, primary screen, artefact control for M. tuberculosis FBA inhibitor project, biochemical, absorbance, full deck; hit rate 1.2% among 360,000; inhibition, % at 4.8 µM; GDH-TPI coupled enzyme counterscreen, NADH absorbance; in the data active = inhibition above about 30%
FBA Mtb inh – Mtb FBA enzyme inhibitors, primary screen, biochemical, fluorescence, strain H37Rv; Fructose-bisphosphate aldolase (Mycobacterium tuberculosis (strain ATCC 25618 / H37Rv)), …; purified M. tuberculosis FBA, fluorescence read-out; inhibition, % at 1 µM; hit rate 2.3% among 360,000; AID 588726, 2011; in the data active = inhibition above about 27%
Target sequence (P9WQA3 whole entry, looked up): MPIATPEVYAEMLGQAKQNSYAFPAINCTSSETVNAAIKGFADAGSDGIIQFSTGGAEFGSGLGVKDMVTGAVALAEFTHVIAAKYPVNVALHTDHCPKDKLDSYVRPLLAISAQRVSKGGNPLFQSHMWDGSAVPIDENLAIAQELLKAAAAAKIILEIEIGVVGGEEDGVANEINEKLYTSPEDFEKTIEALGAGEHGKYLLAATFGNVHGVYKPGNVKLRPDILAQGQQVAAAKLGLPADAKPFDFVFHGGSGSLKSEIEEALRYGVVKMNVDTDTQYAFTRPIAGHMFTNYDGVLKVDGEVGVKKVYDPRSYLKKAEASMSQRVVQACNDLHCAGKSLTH
TcdB inh – TcdB glycohydrolase inhibitors, primary screen, biochemical, single point, plate reader. hit rate 0.24% among 350,000. AID 652162, 2013. Toxin B (Clostridioides difficile), P18177. TcdB glycohydrolase enzymatic assay. inhibition, % at 9.99 µM; in the data active = inhibition above about 10%
Y pestis TopoI – Yersinia pestis topoisomerase I inhibitors, primary screen, biochemical, cleavage product accumulation, plate reader, single point; Y. pestis Topo-I cleavage product accumulation; DNA topoisomerase I (Yersinia pestis CO92); hit rate 0.064% among 360,000; activity, % at 10 µM; AID 504884, 2011; in the data active = activity above about 50%, passing the limit was not always enough
PrPC surface inh – inhibitors of human cell surface prion protein PrPC, primary screen, cell-based, TR-FRET | AID 720596, 2013 | hit rate 0.43% among 370,000 | inhibition, % at 13.8 µM | Major prion protein (Homo sapiens), P04156 | TR-FRET read-out; in the data active = inhibition above about 24%
Of the large screens only hits and unclear results are named; the others gave an inactive call. This is a sample that favours compounds with a hit; in the whole collection about 3.2% have one here.

Oc1ccc(CCNc2ncnc3ccc(Cl)cc23)cc1	TcdB inh 11.5, PrPC surface inh 36.2
COc1ccc2[nH]c3nc(SCC(=O)NNC(=O)c4ccc(OC)c(OC)c4)nnc3c2c1	GDH-TPI counter 41 (no result: TcdB inh)
CC/C(=N\NC(=O)c1ccccc1Cl)c1c(O)n(C2CCCCC2)c(=O)[nH]c1=O	GDH-TPI counter 34
COc1ccc(-c2ccc(C#N)c(SCC(=O)OCc3ccccc3)n2)cc1OC	FBA Mtb inh active (no result: TcdB inh)
CNc1cnc(-c2ccc(F)c(F)c2F)cn1	FBA Mtb inh 166
Clc1ccc2nc3ccccn3c2c1	FBA Mtb inh 178 (no result: TcdB inh)
CC(=O)c1ccc(-c2ccc(C(=O)NC3CC(C)(C)NC(C)(C)C3)o2)cc1	GDH-TPI counter 44, FBA Mtb inh 180
C[C@@H]1CCCCO[C@@H](CN(C)S(=O)(=O)c2ccc(Cl)cc2)[C@H](C)CN([C@H](C)CO)C(=O)c2cc(NC(=O)CCCN(C)C)ccc2O1	none (no result: GDH-TPI counter, FBA Mtb inh, Y pestis TopoI, PrPC surface inh)
Cc1ccccc1-n1c(O)c(C=Nc2ccc3c(c2)OCO3)c(=O)[nH]c1=O	GDH-TPI counter 33.0 (no result: TcdB inh)
CC(C)OC(=O)c1c(N)n(CC2CCCO2)c2nc3ccccc3nc12 (stereo unspecified)	FBA Mtb inh 190 (no result: TcdB inh)
NC(=O)c1ccc(NC(=O)C#Cc2ccccc2)cc1	none
Cc1cc(OCC(=O)N2CCc3ccccc3C2)c2c(-c3ccccc3)cc(=O)oc2c1	none (no result: TcdB inh)
CCCCS(=O)(=O)Nc1ccc2cn[nH]c2c1	none
CCN1CCCC1CNC(=O)c1cc2c(OC)c(OC)c(OC)cc2[nH]1 (stereo unspecified)	none
Cc1cccc2c(C(=O)O)c3c(nc12)CCCCC3	none (no result: TcdB inh)
CO[C@@H]1CN(C)C(=O)c2cc(NC(=O)C3CC3)ccc2OC[C@H](C)N(Cc2ccncc2)C[C@@H]1C	none (no result: GDH-TPI counter, FBA Mtb inh, Y pestis TopoI, PrPC surface inh)
C[C@@H]1CN([C@@H](C)CO)C(=O)c2cccc(NC(=O)C3CCOCC3)c2O[C@@H]1CN(C)Cc1ccc(Cl)c(Cl)c1	none (no result: GDH-TPI counter, FBA Mtb inh, Y pestis TopoI, PrPC surface inh)
Cc1ccsc1/C=N/NC(=O)c1ccco1	GDH-TPI counter 33.3 (no result: TcdB inh)
O=C(C[C@H]1CC[C@H]2[C@@H](COC[C@H](O)CN2C(=O)c2cnccn2)O1)NCc1ccccc1	none (no result: GDH-TPI counter, FBA Mtb inh, Y pestis TopoI, PrPC surface inh)
COc1ccc(C2C3=C(CCCC3=O)Nc3n[nH]c(C)c32)cc1OC (stereo unspecified)	none
CC(C)c1nc2oc3c(NCc4ccccn4)ncnc3c2c2c1COC(C)(C)C2	none
CCN(CC)c1nc(N)c2c(N)n(-c3ccccc3C)c(=S)c(C#N)c2c1C#N	GDH-TPI counter 44 (no result: TcdB inh)
CCCCC(C)Sc1nc2c([nH]1)c(=S)n(C)c(=O)n2C (stereo unspecified)	GDH-TPI counter 31
Cc1ccccc1-n1nc2c(c1NC(=O)/C=C\c1ccc3c(c1)OCO3)CSC2	GDH-TPI counter 32.2
COc1ccccc1/C=C/C=N/NC(=O)CN1CCN(S(=O)(=O)c2ccc(C)cc2)CC1	GDH-TPI counter 32.8 (no result: TcdB inh)
CCOc1cc(/C=N/N=C2/NC(=O)C(CC(=O)O)S2)ccc1OCc1ccccc1Cl (stereo unspecified)	GDH-TPI counter 39.7 (no result: TcdB inh)
CCOC(=O)C1=C(O)C(=O)N(c2ccc(S(N)(=O)=O)cc2)C1c1cccc([N+](=O)[O-])c1 (stereo unspecified)	GDH-TPI counter 32
Cc1ccc(/C=C/C(=O)Nc2cc(=O)n(C)c(=O)n2C)o1	none
C[C@@H]1CN([C@@H](C)CO)C(=O)c2cccc(NS(=O)(=O)c3cn(C)cn3)c2O[C@H]1CN(C)C(=O)Nc1ccc(F)cc1	none (no result: GDH-TPI counter, FBA Mtb inh, Y pestis TopoI, PrPC surface inh)
COc1ccc(/C=C(/NC(=O)c2ccccc2)c2nc3ccc(Cl)cc3[nH]2)cc1OC	GDH-TPI counter 36
CCOC(=O)C(C#N)=CN1CCNc2ccccc21	GDH-TPI counter 31
COc1ccc2[nH]c(=O)cc(C(=O)O)c2c1	none
Cc1c(OC(C)C(=O)O)ccc2c3c(c(=O)oc12)CCCC3 (stereo unspecified)	FBA Mtb inh 172.6
O=C1CCCc2nc(N3CCCCC3)sc21	GDH-TPI counter 32 (no result: TcdB inh)
N#CCCn1cc(C(=O)Nc2ccc([N+](=O)[O-])cc2)c(-c2ccccc2)n1	GDH-TPI counter 37.5
O=C1CCCC2=C1C(c1ccc(O)c(O)c1)Nc1ccc3ccccc3c12 (stereo unspecified)	none
O=C(Nc1ccccc1)[C@H]1[C@H](CO)[C@H]2Cn3c(cccc3=O)[C@@H]1N2C(=O)c1ccccc1	none (no result: GDH-TPI counter, FBA Mtb inh, Y pestis TopoI, PrPC surface inh)
CCCOC(=O)c1c(N)n(Cc2cccs2)c2nc3ccccc3nc12	FBA Mtb inh 173 (no result: TcdB inh)
C[C@H]1CN([C@@H](C)CO)C(=O)c2c(c3ccccc3n2C)-c2ccccc2CO[C@H]1CN(C)S(=O)(=O)c1ccc(F)cc1	none (no result: GDH-TPI counter, FBA Mtb inh, Y pestis TopoI, PrPC surface inh)
CCCC(=O)N1CCN(c2ccc(NC(=O)c3ccc([N+](=O)[O-])o3)cc2Cl)CC1	PrPC surface inh 40
C=CCn1c(SCC(=O)N2CC(=O)Nc3ccccc32)nc2scc(-c3ccccc3)c2c1=O	TcdB inh 16
COc1cccc(S(=O)(=O)N(C)C[C@@H]2Oc3ncc(C#CC(C)C)cc3C(=O)N([C@@H](C)CO)C[C@@H]2C)c1	none (no result: GDH-TPI counter, FBA Mtb inh, Y pestis TopoI, PrPC surface inh)
COc1ccccc1-n1c(=S)sc2c(=O)n(Cc3ccco3)c(SC)nc21	GDH-TPI counter 40 (no result: TcdB inh)
CCOc1cccc2cc(-c3csc(NC(=O)CCC(=O)NCCN4CCCCC4C)n3)c(=O)oc12 (stereo unspecified)	GDH-TPI counter 34.1
CCc1nc(Nc2ccc3c(c2)OCCO3)c2oc3ccccc3c2n1	GDH-TPI counter 33 (no result: TcdB inh)
C[C@H](CO)N1C[C@H](C)[C@@H](CN(C)S(C)(=O)=O)Oc2ccc(NC(=O)Nc3cccc4ccccc34)cc2CC1=O	none (no result: GDH-TPI counter, FBA Mtb inh, Y pestis TopoI, PrPC surface inh)
O=C(O)c1cccc(-c2ccc(/C=N/NC(=O)C3COc4ccccc4O3)o2)c1 (stereo unspecified)	GDH-TPI counter 38
COc1cc(OC)c(OC)cc1/C=N/NC(=O)c1ccc(=O)n(C)c1	GDH-TPI counter 54 (no result: TcdB inh)
CO[C@H]1CN(C)C(=O)c2cc(NC(=O)C3CCOCC3)ccc2OC[C@H](C)N(C(C)=O)C[C@@H]1C	none (no result: GDH-TPI counter, FBA Mtb inh, Y pestis TopoI, PrPC surface inh)
COc1ccc(C(=O)/C=C/Nc2cc(C)on2)cc1	GDH-TPI counter 41 (no result: TcdB inh)
Cc1cc(-c2nc3cc(F)ccc3s2)ccc1N	GDH-TPI counter 38 (no result: FBA Mtb inh)
COc1ccc(CN(C)C[C@@H]2OCCCC[C@@H](C)Oc3ccc(N(C)C)cc3C(=O)N([C@H](C)CO)C[C@H]2C)cc1	none (no result: GDH-TPI counter, FBA Mtb inh, Y pestis TopoI, PrPC surface inh)
C=CCn1c(O)c(N=NC(=O)CNC(=O)/C=C/c2ccc(OC)cc2)c2ccccc21	GDH-TPI counter 38
COc1ccc2c3c([nH]c2c1)[C@@H](CO)N(C(=O)c1ccccn1)CC31CN(S(C)(=O)=O)C1	none (no result: GDH-TPI counter, FBA Mtb inh, Y pestis TopoI, PrPC surface inh)
Cc1ccc(S(=O)(=O)N[C@@H]2CC[C@@H](CCn3cc(-c4cccc(F)c4)nn3)O[C@H]2CO)cc1	none (no result: GDH-TPI counter, FBA Mtb inh, Y pestis TopoI, PrPC surface inh)
CC(=O)c1c(COC(=O)c2ccncc2)nc2ccccc2[n+]1[O-]	none (no result: TcdB inh)
Cc1cc2cc(CCNC(=O)c3ccc(S(=O)(=O)N4CCCC4)cc3)c(=O)[nH]c2cc1C	none
CNC(=O)C[C@H]1CC[C@@H]2[C@H](COc3ccc(NC(=O)C4CCCCC4)cc3C(=O)N2C)O1	none (no result: GDH-TPI counter, FBA Mtb inh, Y pestis TopoI, PrPC surface inh)
COc1ccccc1/C=C/C=N/NC(=O)Cc1cccs1	GDH-TPI counter 32.2 (no result: TcdB inh)
CC(=O)C1=C(O)C(=O)N(c2ccc(S(N)(=O)=O)cc2)C1c1cccc([N+](=O)[O-])c1 (stereo unspecified)	none
CCC(=O)N(C)C[C@@H]1Oc2cc(C#CC(C)C)ccc2S(=O)(=O)N([C@@H](C)CO)C[C@H]1C	none (no result: GDH-TPI counter, FBA Mtb inh, Y pestis TopoI, PrPC surface inh)

Source: PubChem (several laboratories)
